Most compounds without a hit are left out; they make up all but 7% or so of the library.
DRD3 antagonist: qHTS of D3 Dopamine Receptor Antagonist: qHTS | D3R cells, DiscoveRx beta-arrestin luminescence, antagonist mode; active compounds read low | max response, negative = inhibition, % | 360,000 tested, 2.5% active | AID 652054, 2013; in the data active = max response below about -50%; inconclusive = no clear call, values can overlap the other calls; note: % is set by controls: 0 for no effect and ±100 for the full control effect
Target sequence (P35462 whole entry, looked up): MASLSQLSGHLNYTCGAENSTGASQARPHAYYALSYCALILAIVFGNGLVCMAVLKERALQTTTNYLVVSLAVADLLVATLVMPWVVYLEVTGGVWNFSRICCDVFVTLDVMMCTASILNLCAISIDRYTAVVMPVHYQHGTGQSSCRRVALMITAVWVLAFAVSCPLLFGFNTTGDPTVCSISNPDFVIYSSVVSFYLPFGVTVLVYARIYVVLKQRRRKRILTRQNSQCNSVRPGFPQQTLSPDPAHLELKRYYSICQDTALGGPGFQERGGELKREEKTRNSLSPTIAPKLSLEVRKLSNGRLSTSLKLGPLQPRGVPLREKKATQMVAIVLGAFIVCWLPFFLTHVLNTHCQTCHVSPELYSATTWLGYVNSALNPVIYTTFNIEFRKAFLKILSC
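Cells expressing the human receptor were seeded at 1500 cells/well, incubated overnight at 37 degrees C in 5% CO2, then exposed to library compounds with dopamine controls for 90 minutes at 37 degrees C before luminescent detection.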
IL-1B inflam inh: qHTS for Inhibitors of Inflammasome Signaling: IL-1-beta AlphaLISA Primary Screen | THP-1 LPS/ATP IL-1B secretion, AlphaLISA, 16 h; active compounds read low | activity change, % at 57.5 µM | 360,000 tested, 4.7% active; in the data active = activity change below about -50%; inconclusive = mostly about -30% to -49%; note: % is set by controls: 0 for no effect and ±100 for the full control effect
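Secreted IL-1B measured by AlphaLISA bead assay after 16 h compound exposure of THP-1 cells; compounds (final up to 57.5 uM) added 1 h before LPS (250 ng/mL) and ATP (1.25 mM) stimulation; lower signal means less secretion.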
S2 tox: Viability Counterscreen for Primary qHTS for Inhibitors of ATXN expression; S2 cells (HEK-293 line with an ATXN2-luciferase reporter) viability, CellTiter-Fluor protease fluorescence, 24 h; Potency, µM (series often up to 56.7 µM), usual class: cytotoxic; 400,000 tested, 0.49% active; note: potency is the fitted concentration of half-maximal effect; nearly all actives have a fitted effect of over 40% in size
D3 ag: qHTS of D3 Dopamine Receptor Agonist: qHTS; D3R DiscoveRx beta-arrestin cells, luminescence, 90 min; 410,000 tested, 0.58% active; AID 652048, 2013; max activation, %; in the data active = max activation above about 30%; note: 0% is about no effect
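Cells at 1500/well, incubated overnight, then treated with pinned compounds (dopamine as control) for 90 min at 37 degrees C. DiscoveRx reagent added for 30 - 60 minutes at room temperature; luminescence read.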
ATXN2 expr inh: Primary qHTS for Inhibitors of ATXN expression; HEK-293 ATXN2-luciferase reporter, luminescence, 24 h; Potency, µM (doses to about 57 µM), for the others: top-dose activity change, negative = inhibition, most hits filed as inhibitors; 360,000 tested, 0.72% active; note: potency is the fitted concentration of half-maximal effect; % is set by controls: 0 for no effect and ±100 for the full control effect; nearly all actives have a fitted effect of over 55% in size
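ATXN2-luciferase reporter cells (luciferase flanked by upstream and downstream ATXN2 gene portions) were treated 24 h at 37 °C with compounds at up to 57 uM. SteadyGlo luminescence gave expression; GF-AFC fluorescence gave viability.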
Integrin act MD: qHTS for Activators of Integrin-Mediated Alleviation for Muscular Dystrophy. alpha7betagal myoblasts, beta-gal FDG fluorescence, 48 h. Potency, µM (top dose mostly 38.3 µM), without a hit: at the highest dose activation, hits mostly activators. 350,000 tested, 0.064% active;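 note: potency is the fitted concentration of half-maximal effect; 100% = response of the positive control SU9516; nearly all actives have a fitted effect of over 60% in size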
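Alpha7betagal+/- myoblasts (passage 13) were plated 16-24 hr, then exposed to compounds (1:260 dilution of DMSO stock) for 48 hours at 37C. After MPER lysis, β-galactosidase reporter activity was read as FDG fluorescence (ex 480/em 540) after 30 minutes.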
Numbers without * were called inactive; i = inactive; ? = inconclusive; nt = no result given; [ ] = dose if it differs, or a comment. Unless noted, calls come from the whole dose curve; as a rule, active = well fitted curve in the direction sought with a large enough effect; inconclusive = small, poorly fitted or top-dose-only effect, or another doubt; inactive = no such curve, though single readings can be large; an effect the other way counts as inactive or inconclusive.

SMILES | DRD3 antagonist | IL-1B inflam inh | S2 tox | D3 ag | ATXN2 expr inh | Integrin act MD
CC1=C(C(=O)N(C(C)C)C(C)C)CC(CC(=O)NC2CC2)C(=O)N1CCC1=CCCCC1 (centres undefined) | 7.9 | 42.5 | i | 0.7 | 2.1% | nt
COc1ccc(/C=C2\SC(=S)N(CC3CCCO3)C2=O)cc1 (centres undefined) | 9.0 | -11.9 | i | -2.5 | 45.3% | -26.0%
CC(C)C(=O)Nc1cccc(C(=O)Nc2nncs2)c1 | 0.0 | -17.4 | ? | -0.5 | 4.2% | -4.5%
Nc1ccc(N2CCCCC2)c2nonc12 | ? | 8.5 | i | 0.6 | nt | -9.7%
COc1ccc(/C=C/C(=O)c2cc(F)ccc2OC(=O)c2ccccc2OC)cc1OC | -5.9 | -100.4* | ? | -4.7 | ? | -55.3%
COc1ccc(NC(=S)Nc2ncccc2C)cc1OC | -21.4 | -23.9 | i | -2.3 | 0.0% | 4.3%
O=C(COc1ccc(F)cc1Cl)Nc1cccc(S(=O)(=O)N2CCCC2)c1 | -6.6 | -52.2* | i | -0.6 | 3.2% | -8.5%
CCCCCC1CC(=O)NC1(C(=O)OCC)C(=O)OCC (centres undefined) | -10.0 | -64.0* | i | 0.1 | 2.1% | -2.8%
CCC(C)NCCOc1ccc(Br)cc1 (centres undefined) | -67.8* | 12.1 | i | -5.3 | ? | -21.0%
O=C(C[C@H]1C[C@H](C(=O)N2CCOCC2)[C@@]2(CCC3CCCC3)c3[nH]c4cc(-c5ccco5)ccc4c3CCN2C1=O)NCCC1=CCCCC1 | -14.9 | ? | ? | -9.0 | -30.5% | -7.4%
CCc1nnc(NS(=O)(=O)c2ccc(N=CC3=C(O)CC(C)(C)CC3=O)cc2)s1 | 1.0 | 31.3 | i | 3.1 | 1.0% | 13.2%
O=C1C=C(c2ccc(F)cc2OCc2ccccc2)C[C@@H](c2ccc(F)cc2)C1 | -14.6 | -17.5 | i | 42.3* | -19.0% | 15.1%
O=C(CN(C(=O)CCC(=O)Nc1ccccn1)c1cccc(F)c1)NCc1ccc2c(c1)OCO2 | -7.6 | -2.7 | i | 9.4 | -0.4% | 0.0%
Cc1cccn2c(=O)c(/C=C3\SC(=S)NC3=O)c(NCCCN3CCOCC3)nc12 | -25.0 | -83.1* | i | -18.3 | nt | 0.0%
CCSc1nsc(NC(=O)Nc2ccccc2Cl)n1 | 2.6 | -77.6* | i | 8.4 | 47.5% | 30.3%
CC(=O)N1CCN(Cc2nc3scc(-c4ccccc4)c3c(=O)[nH]2)CC1 | -10.4 | 21.5 | nt | -2.1 | -5.7% | 2.9%
O=C(O)COc1ccc(/C=C/C(=O)c2ccc3ccccc3c2)cc1 | -22.7 | -99.4* | i | -5.9 | -7.1% | -19.8%
CC(C)=CCc1c2c(c3occ(-c4ccc(O)cc4)c(=O)c3c1O)C=CC(C)(C)O2 | 35.6 | -81.7* | nt | 69.3* | ? | -50.9%
COCCCNCCCCOc1ccc(Br)cc1C | -97.0* | -56.1* | i | -25.0 | ? | -40.7%
S=C(NCc1ccc(Cl)cc1)Nc1ccc(Cl)cc1Cl | -16.4 | -0.6 | i | 1.5 | -21.0% | -1.6%
OC(COC1CCCCC1)CN1CCN(c2ccccc2)CC1 (centres undefined) | -60.7* | 14.0 | ? | 4.3 | -4.0% | 18.2%[7.66 µM]
COc1ccccc1-c1noc(-c2cccnc2)n1 | 6.0 | -15.2 | i | -2.9 | 19.9% | 26.3%
CCN1/C(=C/c2ccc3cc(C)ccc3[n+]2CC)Sc2ccc3sccc3c21 | -8.2 | 33.4 | i | 0.7 | ? | ?
COc1ccc(OC)c(NC(=O)c2cnc(N3CCCCC3)c3ccccc23)c1 | nt | nt | nt | -10.2 | nt | nt
COc1ccc(Nc2oc(COc3ccc(Cl)cc3)nc2C#N)cc1 | -10.3 | ? | ? | 0.3 | 14.1µM* | -35.9%
SMILES | DRD3 antagonist | IL-1B inflam inh | S2 tox | D3 ag | ATXN2 expr inh | Integrin act MD
COc1cc(CN2CCC(Cc3ccccc3)CC2)c([N+](=O)[O-])cc1OC | 20.6 | -6.5 | i | -0.3 | -12.0% | -32.5%
Cc1ccc(-c2nc(N3CCN(C)CC3)c3ccccc3n2)cc1 | -6.6 | ? | ? | -15.0 | nt | -53.6%
Cc1c(C(=O)Nc2ccc(Cl)cc2)c2ccccn2c1CCc1ccncc1 | -0.7 | -59.4* | i | 1.7 | 1.7% | 17.7%
O=S(=O)(CCNCc1ccccc1)NC1CCCCC1 | -50.1* | 7.8 | i | -40.7 | 3.1% | 2.1%
C[C@]12c3[nH]c4ccccc4c3CCN1C(=O)C(CC(=O)NCCc1ccccn1)C[C@@H]2C(=O)N1CCOCC1 (some centres undefined) | 11.4 | 0.1 | i | 5.2 | 0.5% | 37.1%
COCCN1Cc2cccc(C(=O)Nc3ccc(C)cc3)c2C1=O | 7.8 | -68.3* | i | 2.0 | -3.3% | 13.6%
Cc1cc(Cl)c(S(=O)(=O)N2CCCC2)cc1OCC(N)=O | 0.1 | -8.4 | i | -0.5 | -15.1% | -4.1%
O=C(Nc1ccc(OC(F)F)c(Cl)c1)Nc1ccc2c(c1)OCO2 | -4.8 | -78.9* | ? | -4.6 | -11.9% | -13.4%
CCCN(C(=O)CSCc1ccc(Cl)cc1)c1c(N)n(Cc2ccccc2)c(=O)[nH]c1=O | 5.6 | -10.0 | i | 3.0 | 1.2% | 14.0%
Cc1ccc(SCC(=O)N(C)CC(=O)Nc2cccc(F)c2)c(C)c1 | 20.2 | -52.9* | i | 1.8 | -6.1% | 23.6%
CCn1c(C)cc(/C=C2/NC(=O)N(c3ccccc3)C2=O)c1C | -2.1 | -10.4 | i | -2.0 | 7.9% | ?
CCC/C(=N\NC(=O)C1CCCC1)c1ccccc1 | 3.3 | 20.7 | i | -21.1 | 0.8% | 10.0%
COc1cc(/C=C2/SC(=Nc3ccc(O)cc3)NC2=O)cc(OC)c1O | -9.4 | 29.1 | i | 0.3 | -10.6% | -0.3%
CCOC(=O)c1ccc(NS(=O)(=O)c2cc(-c3nnnn3CC)ccc2OC)cc1 | 8.9 | 16.4 | i | 1.9 | -1.4% | -1.8%[7.66 µM]
CCOc1ccc2nc(C)cc(C(=O)O)c2c1 | -11.3 | -9.2 | i | -0.9 | -1.7% | 1.1%
COc1c2ccoc2c(OC[C@@H](O)C(C)(C)O)c2oc(=O)ccc12 | -1.6 | -7.4 | i | 5.0 | 5.6% | 18.3%
CC(=O)N1CCN(c2ccc(NC(=O)c3ccc(Cl)c(Cl)c3)cc2)CC1 | 10.5 | -1.5 | i | 2.8 | -0.7% | 0.3%
Cc1ccccc1C(=O)NNC1=NCCC1 | -11.6 | 2.6 | i | 0.1 | -2.2% | 21.0%
Cc1cc(C)c(S(=O)(=O)c2cccc(C)c2C)c(=O)[nH]1 | 5.8 | -2.1 | i | 2.0 | -12.3% | -9.3%
COc1ccc(N=C2NC(=O)/C(=C/c3ccc(O)c(OC)c3)S2)cc1 | 6.4 | -66.5* | ? | 1.6 | 20.8% | 28.0%
O=C(CC1C(=O)NCCN1Cc1c(F)cccc1Cl)NCCC1=CCCCC1 (centres undefined) | -19.9 | -18.3 | i | 1.9 | nt | -36.9%

Bioassay records as filed in PubChem.
